# Screening results deposited in PubChem by National Center for Advancing Translational Sciences (NCATS).
# An excerpt weighted towards active compounds, which were near 11% of everything screened.
# BAZ2B block: inhibitors of human BAZ2B bromodomain; AlphaScreen BAZ2B-H3K14Ac peptide displacement; AID 504333; Q9UIF8; Potency, µM (top dose mostly 114 µM), without a hit: at the top dose activity change, negative = inhibition, actives largely listed as inhibitors; hit rate 4.4% among 360,000; also: % is scaled to controls: 0 for no effect and ±100 for the full control effect; nearly all actives have a fitted effect of over 60% in size
#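 BAZ2B (50 nM) with biotin-H3(5-23)K14Ac peptide (50 nM) in PBS pH 7.4, 0.01% Tween-20, preformed 30 min, then compound 30 min at room temperature; top concentration 110uM. AlphaScreen streptavidin donor/nickel chelate acceptor beads (10 ug/mL final), 20 min dark, signal read.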
# G9a block: blocks human histone lysine methyltransferase G9a. Q96KQ7. G9a H3K9 monomethylation, AlphaScreen, 2 h. Potency, µM (top dose mostly 102 µM), for inactives: at the highest dose activity, negative = inhibition, actives largely listed as inhibitors. hit rate 8.8% among 350,000; also: % is scaled to controls: 0 for no effect and ±100 for the full control effect; nearly all actives have a fitted effect of over 75% in size
# Target sequence (Q96KQ7 913-1193 limits assumed): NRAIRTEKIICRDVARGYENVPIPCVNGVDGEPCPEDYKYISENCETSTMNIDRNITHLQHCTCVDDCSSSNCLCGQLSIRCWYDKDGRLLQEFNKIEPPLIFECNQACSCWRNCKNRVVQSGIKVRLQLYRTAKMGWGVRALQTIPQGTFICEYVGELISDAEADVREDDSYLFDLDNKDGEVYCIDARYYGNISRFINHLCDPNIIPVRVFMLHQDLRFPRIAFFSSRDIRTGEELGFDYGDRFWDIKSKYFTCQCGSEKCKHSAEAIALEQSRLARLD
#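 Signal arises when biotinylated H3K9 peptide, once monomethylated, bridges streptavidin donor and antibody-captured acceptor beads. Enzyme at 20 nM was preincubated 15 min with test compounds; peptide 500 nM and SAM 20 uM then reacted for 2 h.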
# HP1b binding inh: inhibitors of HP1-beta chromodomain binding to methylated histone tails; P83916; AlphaScreen HP1-beta / biotin-H3K9me3 peptide binding; Potency, µM (series often up to 114 µM), for the others: top-dose activity change, negative = inhibition, hits mostly inhibitors; hit rate 0.56% among 390,000; AID 540317; also: nearly all actives have a fitted effect of over 70% in size
# Target sequence (P83916 whole entry, looked up): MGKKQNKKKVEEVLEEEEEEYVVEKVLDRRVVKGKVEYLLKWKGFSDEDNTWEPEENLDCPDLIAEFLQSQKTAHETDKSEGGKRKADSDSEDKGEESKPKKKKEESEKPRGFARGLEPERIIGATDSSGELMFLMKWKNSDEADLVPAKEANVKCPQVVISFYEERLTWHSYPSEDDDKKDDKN
#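 AlphaScreen: HP1-beta (50 nM) preformed 30 min with biotin-H3(1-18)K9me3 peptide (50 nM) in PBS pH 7.4, 0.01% Tween-20. Compound added for 30 min at RT, then streptavidin donor/nickel chelate acceptor beads (10 ug/mL) for 30 min.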
# L3MBTL1 block: blocks human L3MBTL1 | Q9Y468 | AlphaScreen L3MBTL1–H3K9me1 peptide binding | Potency, µM (top dose mostly 57.1 µM), inactives show at the top dose activity, negative = inhibition, actives largely listed as inhibitors | hit rate 0.66% among 230,000 | AID 485360; also: % is scaled to controls: 0 for no effect and ±100 for the full control effect; nearly all actives have a fitted effect of over 60% in size
#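 AlphaScreen proximity signal between nickel-chelate acceptor and streptavidin donor beads (final 10 ug/mL) reports binding of 50 nM L3MBTL1 to 75 nM biotin-H3 K9me1 peptide; complex incubated with compounds 30 min at room temperature; cefsulodin titration as control.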
# JMJD2A Tudor: JMJD2A Tudor domain (human) inhibition; O75164; AlphaScreen JMJD2A-Tudor / H3K4me3 peptide binding; Potency, µM (doses to about 114 µM), inactives show top-dose activity change, negative = inhibition, hits mostly inhibitors; hit rate 4.4% among 390,000; AID 504339; also: % is scaled to controls: 0 for no effect and ±100 for the full control effect; nearly all actives have a fitted effect of over 50% in size
# An asterisk follows results filed as active; ? = inconclusive; · = not tested or not shown; [ ] = another dose, or the depositor's remark. Calls follow the shape of the dose curve; as a rule, active = well fitted inhibition curve with a large enough effect; inconclusive = small, poorly fitted or top-dose-only effect; inactive = no such curve, though single readings can be large or run the other way. Potency is read from the fitted curve at half-maximal effect.
SMILES,BAZ2B block,G9a block,HP1b binding inh,L3MBTL1 block,JMJD2A Tudor
COc1ccc(NC(=O)c2c(C)oc3ccc(O)c(CN4CCOCC4)c23)cc1,-11%,-4%[59 µM],29%,·,-13%
CSc1ccc(/C=C/c2nc3ccccc3n2S(=O)(=O)c2ccc(Br)cc2)cc1,·,1%[59 µM],1%,·,?
COc1ccc(NC(=O)c2cc(-c3ccccc3Cl)no2)cc1,-2%,6%,26%,-1%,-2%
CC(=O)NC1C(=O)SC1(C)C (stereo not given),-10%,28µM*,·,4%,·
COC(=O)/C=C1\SC(N2CCOCC2)=C(c2ccc(OC)cc2)C1=O,45µM*,2µM*,-9%,-8%,-13%
COc1ccc(C=CC(=O)c2c(OC)cc(OC)c(OC)c2O)cc1,·,·,40µM*,·,?
CCn1c(CSCc2ccc(C)cc2)nnc1SCC(=O)N1CCN(c2ccccc2)CC1,?,?,2%,·,?
Nc1ccc(N2CCN(C(=O)c3cccs3)CC2)cc1,?,1.4µM*,-14%,·,-7%
S=C(NN=C1C2CC3CC(C2)CC1C3)Nc1ccccc1,?,?,?,·,50µM*
O=C(CSc1cccc[n+]1[O-])Nc1ccc([N+](=O)[O-])cc1Cl,-13%,56µM*,42%,4%,-1%
CCc1nc2ccc(C(=O)NCc3ccc(N(C)C)cc3)cc2nc1CC,?,3.5µM*,2%,·,-33%
CN1C(=O)C(=O)/C(=C(/O)c2ccccc2)C1c1ccc([N+](=O)[O-])cc1 (stereo not given),-9%,·,46%,9%,0%
O=C(Nc1ccc(NC(=O)C2CC2)nc1)c1cnccn1,-21%,5%,60%,0%,-13%
Cc1nc(Nc2c(Cl)cccc2Cl)sc1C(=O)Nc1ccccc1,?,50µM*,25%,3%,-8%
COc1ccc(CNC(=O)c2cccc(N(C)C)c2)cc1,?,7.1µM*,37%,2%[11.4 µM],-29%
CCC(=O)Nc1nc(C)nc(C)c1C(C)=O,-21%,45µM*,8%,0%,-16%
O=Cc1ccc(-c2cccc(C(=O)O)c2)o1,?,50µM*,26%,?,-22%
COc1cccc2c1Oc1ncccc1N(C(=O)CCC(=O)NCCC(C)C)C2,10%[57.1 µM],-3%[59 µM],48%,·,6%
CN1CCN(Cc2nc3ccccc3c(=O)n2Cc2nc(-c3cccc([N+](=O)[O-])c3)cs2)CC1,40µM*,25µM*,?,·,?
C/C(=N\NC(=O)c1ccc(Cl)c(Cl)c1)c1ccc(Br)s1,12%,27%[59 µM],33%,4%,-5%
CCCC12CN3CC(CCC)(CN(C1)C3c1ccc(OCc3ccccc3)cc1)C2=O (stereo not given),-1%,1%[59 µM],45%,·,-8%
COc1cc(-c2nnc(SCC(=O)NC3CCCC3)n2C)cc(OC)c1O,-8%,79µM*,51%,·,-2%
Cc1ccc(S(=O)(=O)N(CC(=O)N=Nc2c(O)[nH]c3ccccc23)c2ccc(C)c(C)c2)cc1,-32%,12%[59 µM],-13%,-11%,?
Cc1ccccc1NC(=O)CSc1nc(-c2ccccc2)cn1-c1ccccc1F,?,11µM*,-17%,·,?
COc1cc(CNc2ncnc3ccc(-c4c(C)noc4C)cc23)cc(OC)c1OC,·,·,·,·,-6%
SMILES,BAZ2B block,G9a block,HP1b binding inh,L3MBTL1 block,JMJD2A Tudor
Cc1ccc(S(=O)(=O)c2nc(-c3ccccc3Br)oc2N(C)C)cc1,·,·,10%,·,-21%
Nc1ccc(C(=O)N/N=C\c2cc(N=Nc3cccc4ccccc34)ccc2O)cc1,45µM*,-7%[0.501 µM],?,-17%,?
CCc1ccc(NC(=O)CN2CCN(c3ccc(OC)cc3)CC2)cc1,·,·,-13%,·,?
CC(=O)C1=C(O)C(=O)N(c2ccc(O)cc2)C1c1cccc(F)c1 (stereo not given),5%,-20%,17%,·,-16%
COc1ccccc1N1C(=O)c2ccccc2C1=O,·,·,·,·,-31%
CCC(C)NC(=O)CSc1nc2cc3c(cc2c(=O)n1CCCC(=O)NCCc1ccc(OC)c(OC)c1)OCO3 (stereo not given),-3%,15%[59 µM],48%,·,-6%
O=C(CC1SC2=NCCN2C1=O)Nc1ccc(Cl)cc1 (stereo not given),0%,-2%[59 µM],17%,26%[11.4 µM],-9%
CN1CCN(c2ccc(S(=O)(=O)N3CCCCC3)cc2NC(=O)/C=C/c2ccc(OC(F)F)cc2)CC1,-38%,45µM*,-25%,-12%,-34%
CCOC(=O)c1c(-c2ccc(C)o2)csc1NC(=O)CSc1nnc(C)s1,-7%,?,-2%,-1%,-32%
NC(=O)C1CCN(C(c2ccccc2F)c2nnnn2Cc2ccco2)CC1 (stereo not given),?,2%[12.7 µM],26%,13%,-27%
O=C(CN1CCCc2ccccc21)NC(=O)NCc1ccccc1,2%,-5%[12.7 µM],21%,·,-13%
COc1ccc(-c2cnc(N)n2CC2CCCO2)cc1 (stereo not given),6%,98%[59 µM],-1%,-14%,?
CC(C)Oc1ccc(CNC(=O)CCn2c(=O)c3cccn3c3ccc(F)cc32)cc1,-19%,4%[59 µM],44%,·,-1%
CCOC(=O)N1CCN(Cc2ccc3ccccc3c2)CC1,?,·,?,-5%,25µM*
O=C(Nc1nnc(SCc2cc(=O)n3cc(Cl)ccc3n2)s1)c1cccc(F)c1,5%,-2%[59 µM],28%[57 µM],·,9%
O=C(COC(=O)/C=C/c1ccco1)NCc1ccccc1,-36%,?,45%,-8%,-18%
Nc1nc(NCc2ccco2)nc(N2CCCC2)c1[N+](=O)[O-],71µM*,·,-9%,-10%,-26%
CCOC(=O)[C@H](CCc1ccccc1)N[C@@H](C)C(=O)N1CCC[C@@H]1C(=O)O,?,20µM*,-4%,6%,20µM*
COc1ccc(N2CCN(CCCNS(=O)(=O)c3c(C)noc3/C=C/N(C)C)CC2)cc1,35µM*,?,·,?,·
CCOc1cc(CN2CCN(c3cccc(C(F)(F)F)c3)CC2)ccc1OC,8.9µM*,22µM*,?,·,8.9µM*
CCOc1cc(CN2CCCCC2)ccc1OC,4%,-5%[59 µM],10%,-10%[11.4 µM],-14%
CCn1c(SCC(=O)N2CCOCC2)nc2oc3c(Cl)cc(Cl)cc3c(=O)c2c1=O,?,40µM*,·,-1%,·
Cc1ccc(NC(=O)CSc2nnc(Cc3cccn3C)n2-c2ccc(F)cc2)c(C)c1,?,28µM*,31%,·,-14%
CCN(CC)c1ccc(NC(=O)CN2CCN(c3ccc(F)cc3)CC2)cc1,?,8.9µM*,-17%,-27%,?
CC(C)CCN(C(=O)c1ccc(N2CCCC2=O)cc1)c1c(N)n(Cc2ccccc2)c(=O)[nH]c1=O,11%,-4%,32%,3%,-7%
O=S(=O)(c1ccc(F)cc1)N1CCN(c2nc(-c3ccc(F)cc3)nc3cc(Cl)ccc23)CC1,·,·,27%,·,-10%
CCOc1cc(C(N)=O)cc(OCC)c1OCC,-2%,0%[12.7 µM],36%,3%,-5%
